Hits are enriched below; roughly 0.43% of the tested compounds scored in any of these assays.
GAA glycogen = qHTS Assay for Inhibitors and Activators of Human alpha-Glucosidase Cleavage of Glycogen; 300,000 tested, 0.38% active; Potency, µM (highest dose often 76.4 µM), inactives show at the top dose activity change, negative = inhibition, hits mostly inhibitors; recombinant GAA, glycogen substrate, Amplex Red glucose oxidase fluorescence; Lysosomal alpha-glucosidase (Homo sapiens), P10253;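 further: potency means the concentration at half of the fitted maximal effect; 0% = full enzyme reaction and -100% = no-enzyme basal signal; the screen sought inhibitors and activators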
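Recombinant human enzyme (4 nM); glycogen substrate; 37 C, 40 min, pH 5.0. Readout: coupled glucose oxidase/Amplex Red fluorescence.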
GAA inh = qHTS Assay for Inhibitors of Human alpha-Glucosidase as a Potential Chaperone Treatment of Pompe Disease; Lysosomal alpha-glucosidase (Homo sapiens), P10253; purified human GAA, 4-MU-alpha-glucoside fluorescence; Potency, µM (highest dose often 76.9 µM), inactives show top-dose activity change, negative = inhibition, most hits filed as inhibitors; 200,000 tested, 0.005% active; AID 1466, 2008;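 further: potency means the concentration at half of the fitted maximal effect; plate controls were uninhibited enzyme wells for no effect and no-enzyme background for full effect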
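qHTS format, compound range up to 77 uM. Human lysosomal enzyme at 4 nM, 400 uM 4-MU glucoside substrate, pH 5.0, 20 min room temperature; fluorescence after alkaline stop gives activity normalized to controls.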
N370S GC mod = qHTS Assay for Inhibitors and Activators of N370S glucocerebrosidase as a Potential Chaperone Treatment of Gaucher Disease; Lysosomal acid glucosylceramidase (Homo sapiens), P04062; N370S GC spleen homogenate, 4MU-glucoside fluorescence; Potency, µM (series often up to 59.4 µM), without a hit: at the highest dose activity change, negative = inhibition, hits mostly inhibitors; 330,000 tested, 0.092% active; AID 2101, 2009;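 further: potency means the concentration at half of the fitted maximal effect; 0% = full enzyme activity and -100% = no enzyme basal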
GLA spleen mod = qHTS Assay for Inhibitors and Activators of Human alpha-Galactosidase From Spleen Homogenate | AID 2107, 2009 | Potency, µM (top dose mostly 80 µM), for the others: at the highest dose activity change, negative = inhibition, actives largely listed as inhibitors | 240,000 tested, 0.008% active | Alpha-galactosidase A (Homo sapiens), P06280 | human spleen homogenate, 4MU-alpha-Gal fluorescence, 40 min;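 further: potency means the concentration at half of the fitted maximal effect; 0% = enzyme with vehicle and -100% = no enzyme basal signal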
Target sequence (P06280 32-429 limits assumed): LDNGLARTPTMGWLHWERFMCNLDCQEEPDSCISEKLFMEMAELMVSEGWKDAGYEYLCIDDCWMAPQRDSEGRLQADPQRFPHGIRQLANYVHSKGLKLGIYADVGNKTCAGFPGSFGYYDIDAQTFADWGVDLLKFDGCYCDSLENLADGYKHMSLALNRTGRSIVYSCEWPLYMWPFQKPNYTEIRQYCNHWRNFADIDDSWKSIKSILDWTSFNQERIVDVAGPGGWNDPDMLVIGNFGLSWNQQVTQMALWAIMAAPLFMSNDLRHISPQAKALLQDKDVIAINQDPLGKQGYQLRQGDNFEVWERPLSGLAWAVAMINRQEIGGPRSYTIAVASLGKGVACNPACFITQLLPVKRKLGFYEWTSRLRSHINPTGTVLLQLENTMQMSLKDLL
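qHTS titration in buffer at pH 5.0. Alpha-galactosidase activity in spleen homogenate was measured via 4-methylumbelliferone release from 1 mM fluorogenic substrate after 40 min at 37C and a pH 10 stop. AC50 came from Hill fits of control-normalized data.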
aGlu spleen mod = qHTS Assay for Inhibitors and Activators of Human alpha-Glucosidase From Spleen Homogenate; human spleen homogenate, 4-MU-alpha-glucoside fluorescence; Potency, µM (top dose mostly 79.9 µM), for inactives: at the highest dose activity change, negative = inhibition, usual class: inhibitors; 240,000 tested, 0.006% active; AID 2112, 2009;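 further: potency means the concentration at half of the fitted maximal effect; 0% = enzyme with vehicle and -100% = no enzyme basal signal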
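Human spleen homogenate (1 ug) with 4-methylumbelliferyl-alpha-D-glucopyranoside (1 mM final) in 50 mM citrate/phosphate pH 5.0, 0.01% Tween-20; 40 min at 37 C. Stopped at pH 10; 4-MU fluorescence Ex 365/Em 440 nm; AC50 by Hill fit.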
GLA inh pH 4.5 = qHTS Assay for Inhibitors of Human alpha-Galactosidase at pH 4.5; Alpha-galactosidase A (Homo sapiens), P06280; purified enzyme, 4-MU-alpha-Gal fluorescence, pH 4.5; activity change, negative = inhibition, % at 105 µM; 230,000 tested, under 10 active; AID 1467, 2008;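 further: 0% = full activity with enzyme and -100% = basal without enzyme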
The depositor's hits bear a star; [ ] = remark or other dose. The call rests on the fitted dose curve; in most records, active means well fitted curve in the direction sought with a large enough effect; inconclusive means small, poorly fitted or top-dose-only effect, or another doubt; inactive means no such curve, though single readings can be large; an effect the other way counts as inactive or inconclusive.

`Cc1ccc(CNC(=O)CCCCCn2c(=O)c3sccc3n(CC(=O)C(C)(C)C)c2=O)cc1` gave GAA glycogen 9%[76.3 µM].
`CCOc1cc2c3c(c1)C1(OCCO1)C(=O)N3C(C)(C)CC2C` (centres undefined) gave GAA glycogen -4%, GAA inh -6%, N370S GC mod 5%, GLA spleen mod 3%, aGlu spleen mod 0% and GLA inh pH 4.5 -15.
`O=C(CN1CC(=O)Oc2ccccc21)NCc1ccco1` gave GAA glycogen 7µM*, GAA inh -7%, N370S GC mod 12%, GLA spleen mod -13%, aGlu spleen mod -5% and GLA inh pH 4.5 -3.
`C=CCNC(=O)N1CCc2nc(CCCC)c3c(c2C1)CO[C@@H](C)C3` gave N370S GC mod -11%[12.8 µM], GLA spleen mod 3%[17.5 µM], aGlu spleen mod 6%[17.4 µM] and GLA inh pH 4.5 8.
CC1(C)O[C@H]2[C@@H](O1)[C@@H](C(=O)Nc1ccc(F)c(F)c1)O[C@@H]1OC(C)(C)O[C@@H]12 was read as GAA glycogen 15%[76.3 µM].
Cc1ccc(S(=O)(=O)NC(=O)Nc2c(C)n(C)n(-c3ccccc3)c2=O)cc1 was read as GAA glycogen 16µM*, GAA inh -1%, N370S GC mod 4%, GLA spleen mod -8%, aGlu spleen mod -9% and GLA inh pH 4.5 -2.
Screening COC(=O)c1c(C)sc(-c2c(-c3ccc4c(c3)OCCO4)[nH]c3c2c(=O)n(C)c(=O)n3C)c1O returned GAA glycogen 0%[76.3 µM].
`Cc1ccc(Cl)cc1N1CCN(S(=O)(=O)c2ccc3[nH]c(=O)ccc3c2)CC1` gave GAA glycogen 0%[76.3 µM] and N370S GC mod -7%.
COC(=O)C(C(C)=O)C(NC(=O)OC(C)(C)C)c1ccccc1 (centres undefined) was read as N370S GC mod 6%, GLA spleen mod 9%, aGlu spleen mod -5% and GLA inh pH 4.5 -5.
C[C@@H]1O[C@@H](OC[C@H]2O[C@@H](Oc3c(-c4ccc(O)c(O)c4)oc4cc(O)cc(O)c4c3=O)[C@H](O)[C@@H](O)[C@@H]2O)[C@H](O)[C@H](O)[C@H]1O was read as GAA glycogen 3.2µM*, GAA inh -2%[15.4 µM], N370S GC mod -1%, GLA spleen mod -10%, aGlu spleen mod -4% and GLA inh pH 4.5 -6.
Screening CCc1nnc(N/N=C/c2ccc(N3CCC(C)CC3)c([N+](=O)[O-])c2)n1N returned GAA glycogen inconclusive, GAA inh 2%, N370S GC mod inconclusive, GLA spleen mod -6%, aGlu spleen mod -15% and GLA inh pH 4.5 -7.
COc1ccc(-c2cc(-c3ccc4c(c3)NC(=O)CO4)nc3c2COc2ccc(C)cc2-3)cc1 was read as GAA glycogen 13%[76.3 µM].
For CC(NC(=O)c1cccs1)C(c1cccs1)N1CCN(Cc2ccccc2)CC1 (centres undefined) the results were GAA glycogen 5%, GAA inh -5%, N370S GC mod -8%, GLA spleen mod 4%, aGlu spleen mod -2% and GLA inh pH 4.5 -1.
`CC(=O)OC[C@@H]1O[C@H](C/C=N\O[C@@H](C)c2cc(-c3c(C)cc(C)cc3C)no2)C=C[C@@H]1OC(C)=O` gave N370S GC mod -4%[12.8 µM], GLA spleen mod 5%[17.5 µM] and aGlu spleen mod 5%[17.4 µM].
Cc1c(NC(=S)N/N=C/c2ccc(O)cc2)c(=O)n(-c2ccccc2)n1C was read as GAA glycogen 7µM*, GAA inh inconclusive, N370S GC mod 9%, GLA spleen mod -5%, aGlu spleen mod -18% and GLA inh pH 4.5 -8.
For CC(=O)N(O)C/C=C/c1cccc(Oc2ccccc2)c1 the results were N370S GC mod -10%, GLA spleen mod -11% and aGlu spleen mod -5%.
`COc1ccc(-c2cc3ccccc3[nH]2)cc1` gave GAA glycogen -5%, N370S GC mod -16%, GLA spleen mod 1%, aGlu spleen mod -1% and GLA inh pH 4.5 5.
`COc1cc(OC)c(C2Nc3cccc4cccc(c34)N2)c(OC)c1` gave GAA glycogen inconclusive and N370S GC mod -8%.
Screening Nc1nc(N2CCN(c3ccccc3)CC2)n[nH]1 returned GAA glycogen 10µM*, GAA inh 7%, N370S GC mod 9%, GLA spleen mod 3%, aGlu spleen mod 9% and GLA inh pH 4.5 -3.
For N#Cc1c(-n2ncnc2-c2ccccc2C(F)(F)F)sc2c1CCCCC2 the results were GAA glycogen 1%[76.3 µM].
CCOc1cc(CNc2ccccc2SC)ccc1O was read as GAA glycogen 28µM*, GAA inh -7%, N370S GC mod -5%, GLA spleen mod 6%, aGlu spleen mod 6% and GLA inh pH 4.5 -5.
For CN(C)c1c(N)c(=O)oc2ccccc12 the results were GAA glycogen inconclusive, GAA inh 9%, N370S GC mod 1%, GLA spleen mod 13%, aGlu spleen mod 8% and GLA inh pH 4.5 -6.
`COc1cccc(/C=C2\SC(=S)N(C(C)C(=O)NC3C=CS(=O)(=O)C3)C2=O)c1` (centres undefined) gave N370S GC mod 16µM*.
Screening CC(C)NC(=O)C1=CC(c2ccc3c(c2)OCO3)=NS(=O)(=O)N1C returned GAA glycogen 10%[76.3 µM].
CN(C)c1cc(Cl)c2nonc2c1N was read as GAA glycogen 13µM*, N370S GC mod -9%, GLA spleen mod -7%, aGlu spleen mod 2% and GLA inh pH 4.5 2.
For Cc1ccccc1C(=O)NNc1ccc(-c2csnn2)cc1 the results were GAA glycogen 16µM*, GAA inh -2%, N370S GC mod -26%, GLA spleen mod 1%, aGlu spleen mod 6% and GLA inh pH 4.5 -2.
CCN(CC)CCOC(=O)c1ccc(Nc2c3c(nc4ccccc24)CCC3)cc1 was read as GAA glycogen 14%[76.3 µM].
Screening C/C(CC(=O)Nc1ccc(Cl)cc1Cl)=N\NC(N)=S returned GAA glycogen 22µM*, GAA inh -5%, N370S GC mod 10%, GLA spleen mod -1%, aGlu spleen mod -4% and GLA inh pH 4.5 7.
`O=C(O)c1ccc(N/N=C/c2ccc(F)c(F)c2)cc1` gave GAA glycogen inconclusive, GAA inh 12%, N370S GC mod 4%, GLA spleen mod 8%, aGlu spleen mod -9% and GLA inh pH 4.5 -18.
